# The list is not random: actives were taken first. Their share in the collection is about 10%.
# L3MBTL1 block: blocks human L3MBTL1. Q9Y468. AlphaScreen L3MBTL1–H3K9me1 peptide binding. Potency, µM (highest dose often 57.1 µM), for the others: top-dose activity, negative = inhibition, usual class: inhibitors. 230,000 compounds, 0.66% hits. AID 485360; also: % is scaled to controls: 0 for no effect and ±100 for the full control effect; nearly all actives have a fitted effect of over 60% in size
#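 AlphaScreen proximity signal between nickel-chelate acceptor and streptavidin donor beads (final 10 ug/mL) reports binding of 50 nM L3MBTL1 to 75 nM biotin-H3 K9me1 peptide; complex incubated with compounds 30 min at room temperature; cefsulodin titration as control.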
# G9a block: blocks human histone lysine methyltransferase G9a | Q96KQ7 | G9a H3K9 monomethylation, AlphaScreen, 2 h | Potency, µM (series often up to 102 µM), for inactives: at the top dose activity, negative = inhibition, hits mostly inhibitors | 350,000 compounds, 8.8% hits; also: % is scaled to controls: 0 for no effect and ±100 for the full control effect; nearly all actives have a fitted effect of over 75% in size
#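 Methyltransferase reactions run at room temperature for 2 h (20 nM enzyme, 500 nM biotin-H3K9 peptide, 20 uM SAM) after a 15 min compound preincubation; product detected by AlphaScreen beads and anti-H3K9me1 antibody.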
# JMJD2A Tudor inh: blocks the human JMJD2A Tudor domain; AlphaScreen JMJD2A-Tudor / H3K4me3 peptide binding; 390,000 compounds, 4.4% hits; Potency, µM (top dose mostly 114 µM), for the others: at the top dose activity change, negative = inhibition, hits mostly inhibitors; also: % is scaled to controls: 0 for no effect and ±100 for the full control effect; nearly all actives have a fitted effect of over 50% in size
# BAZ2B block: inhibitors of human BAZ2B bromodomain. Q9UIF8. AlphaScreen BAZ2B-H3K14Ac peptide displacement. Potency, µM (titrated, usually from 114 µM), without a hit: at the highest dose activity change, negative = inhibition, usual class: inhibitors. 360,000 compounds, 4.4% hits. AID 504333; also: % is scaled to controls: 0 for no effect and ±100 for the full control effect; nearly all actives have a fitted effect of over 60% in size
#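 Inhibition is scored as reduced AlphaScreen emission. The BAZ2B/b-H3(5-23)K14Ac complex (50 nM each) in PBS pH 7.4, 0.01% Tween-20 meets compound (up to 110 uM) for 30 min at RT before bead addition.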
# HP1b chromo inh: inhibitors of HP1-beta chromodomain binding to methylated histone tails; P83916; AlphaScreen HP1-beta / biotin-H3K9me3 peptide binding; Potency, µM (highest dose often 114 µM), for inactives: at the top dose activity change, negative = inhibition, usual class: inhibitors; 390,000 compounds, 0.56% hits; also: nearly all actives have a fitted effect of over 70% in size
#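 HP1-beta protein (50 nM final) preincubated 30 min at room temperature with biotinylated H3(1-18)K9me3 peptide (50 nM) in PBS pH 7.4, 0.01% Tween-20, then compound added for 30 min. AlphaScreen streptavidin donor/nickel chelate acceptor beads (10 ug/mL final), 30 min dark, luminescence read.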
# GLS inh: glutaminase GLS (human) inhibition; O94925; Potency, µM (highest dose often 45.5 µM), for the others: at the top dose activity change, negative = inhibition, usual class: inhibitors; 410,000 compounds, 0.21% hits; GLS enzymatic activity, qHTS titration; also: % is scaled to controls: 0 for no effect and ±100 for the full control effect
# Target sequence (O94925 whole entry, looked up): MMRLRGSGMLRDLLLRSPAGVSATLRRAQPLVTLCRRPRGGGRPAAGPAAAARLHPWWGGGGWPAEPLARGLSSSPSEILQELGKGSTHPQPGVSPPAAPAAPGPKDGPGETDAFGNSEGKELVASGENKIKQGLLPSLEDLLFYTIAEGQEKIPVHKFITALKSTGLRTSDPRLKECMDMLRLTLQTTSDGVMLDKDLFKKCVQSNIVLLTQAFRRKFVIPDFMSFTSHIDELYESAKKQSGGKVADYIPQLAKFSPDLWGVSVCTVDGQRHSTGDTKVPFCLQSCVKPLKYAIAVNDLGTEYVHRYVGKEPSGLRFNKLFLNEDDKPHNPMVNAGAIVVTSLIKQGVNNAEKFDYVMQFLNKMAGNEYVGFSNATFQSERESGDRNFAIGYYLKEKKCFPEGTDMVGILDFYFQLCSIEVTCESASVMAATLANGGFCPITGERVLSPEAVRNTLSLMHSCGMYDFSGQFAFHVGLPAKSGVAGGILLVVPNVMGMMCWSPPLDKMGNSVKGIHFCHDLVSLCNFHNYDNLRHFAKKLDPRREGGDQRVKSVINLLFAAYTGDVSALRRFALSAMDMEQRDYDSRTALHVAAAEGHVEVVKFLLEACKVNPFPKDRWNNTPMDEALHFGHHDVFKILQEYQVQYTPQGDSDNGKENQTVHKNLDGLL
#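 Read-out is an Amplex red fluorescence increase coupled through glutamate oxidase and HRP, measured before and after 30 min room-temperature incubation. hKGA is in 45 mM KH2PO4 (pH 8.2) with 0.02% Tween-20; glutamine added as 1mM solution.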
# Numbers without * were called inactive; ? = inconclusive; nt = not tested or not shown; [ ] = remark or other dose. Calls follow the shape of the dose curve; as a rule, active = well fitted curve in the direction sought with a large enough effect; inconclusive = small, poorly fitted or top-dose-only effect, or another doubt; inactive = no such curve, though single readings can be large; an effect the other way counts as inactive or inconclusive. Potency is read from the fitted curve at half-maximal effect.
SMILES,L3MBTL1 block,G9a block,JMJD2A Tudor inh,BAZ2B block,HP1b chromo inh,GLS inh
CCN(CC)c1ccc(S(=O)(=O)N2CCOCC2)cc1NC(=O)CNCc1cccc(Cl)c1,nt,nt,50µM*,nt,?,8%
CC(C)CN(C(=O)CN(C)C(=O)c1ccco1)c1c(N)n(CC(C)C)c(=O)[nH]c1=O,2%,50µM*,-1%,15%,19%,17%
Cc1cc2cc(CN(Cc3ccc4c(c3)OCO4)Cc3nnnn3C3CCCC3)c(=O)[nH]c2cc1C,0%,-8%[59 µM],-3%,nt,17%,1%
CC(C)(C)c1ccc(OCC(=O)N(Cc2ccco2)Cc2ccccc2F)cc1,nt,35%[59 µM],-19%,-30%,48%,-7%
CCOc1ccc(S(=O)(=O)N(C)c2ccc(OCC(=O)Nc3nc(-c4cc(OC)ccc4OC)cs3)cc2)cc1,-14%,50µM*,-14%,5%,6%,4%
COc1cc(NC(=O)CSc2nc(C)c(C)c(C)n2)c(C)cc1[N+](=O)[O-],8%,50µM*,-11%,3%,32%,2%
O=C(Nc1c2c(nn1-c1ccc(F)cc1)CS(=O)C2)c1ccc2c(c1)OCO2 (stereo not given),nt,nt,89µM*,-3%,2%,3%
CCN(CC)CCNC(=S)Nc1ccc2nc(N3CCCC3)cc(C)c2c1,nt,45µM*,-1%,nt,34%,23%
O=C1/C(=C/c2cccs2)N=C(c2cccs2)N1Nc1ccccc1,nt,50µM*,?,?,-17%,9%
O=C1N/C(=C/c2ccc(N3CCOCC3)o2)C(=O)N1c1ccccc1,7%,10µM*,?,-27%,-20%,7%
Cc1cc(/C=N/Nc2nc(N3CCOCC3)nc(N3CCOCC3)n2)c(C)n1-c1ccccc1,nt,-48%,?,nt,?,-5%
O=C(O)CCc1ccc(-c2cccs2)n1-c1ccc(C(=O)O)cc1,-29%,14µM*,?,-39%,8%,25%
COc1ccc(C2=NN(C(=O)CSc3ncccn3)C(c3ccc(OC)cc3)C2)cc1 (stereo not given),-10%,-10%[59 µM],-24%,?,18%,-14%
COc1ccc(/C=N/NC(=O)CCn2cnc3ccccc32)cc1,3%,9%,-6%,-18%,37%,9%
CCc1nnc(SCC(=O)Nc2cccc(C(F)(F)F)c2)c2cc3oc(C)cc3n12,nt,-29%[59 µM],-15%,-20%,9%,-1%
COCCCNCCCOc1ccc(C)cc1Br,-2%,?,3.5µM*,50µM*,8%,1%
COc1ccc(C=CC(=O)c2c(OC)cc(OC)c(OC)c2O)cc1,nt,nt,?,nt,40µM*,8%
CCCN1CCc2nc(N3CCN(CC)CC3)ncc2C1,nt,?,?,-17%,13%,4%
O=C(c1ccccc1Cl)N1CCCCC1CCN1CCOCC1 (stereo not given),nt,5%[59 µM],-4%,3%,42%,8%
CC(C)CCOc1ccc(C(=O)NCC(c2ccco2)N(C)C)cc1 (stereo not given),nt,50µM*,-28%,-4%,-8%,14%
COc1ccccc1C(=O)Nc1cccc(C(=O)OCc2cc(=O)n3cc(C)sc3n2)c1,nt,-2%[59 µM],-19%,-14%,-5%,-6%
O=C(CSc1nc2ncccc2[nH]1)NC1CCCC1,0%,22µM*,0%,4%,-4%,-2%
O=C(c1ccc([N+](=O)[O-])cc1)N1CCN(c2cccc3[nH]ccc23)CC1,-8%,50µM*,-24%,-25%,15%,14%
CCOc1ccccc1N1CCN(CC(O)COC2CCCc3ccccc32)CC1 (stereo not given),nt,9%,-29%,-14%,3%,-4%
O=C1C(=O)N(Cc2cccnc2)C(c2cccc(F)c2)/C1=C(/O)c1ccc2c(c1)OCO2 (stereo not given),nt,?,-8%,3%,42%,13%
SMILES,L3MBTL1 block,G9a block,JMJD2A Tudor inh,BAZ2B block,HP1b chromo inh,GLS inh
CCN1CCN(C(c2ccc(F)cc2)c2c(O)cc(C)n(CCOC)c2=O)CC1 (stereo not given),nt,?,-11%,-2%,30%[57 µM],5%
COc1ccc(C(CNC(=O)c2cccc(N(C)C)c2)N2CCCC2)cc1 (stereo not given),-24%,?,45µM*,50µM*,-27%,41%
Cc1ccc(S(=O)(=O)N2CCC(C(=O)OCC(=O)N(CCC#N)c3ccc(F)cc3)CC2)cc1C,2%,-7%,-21%,12%,18%,-1%
CCC(=O)N1CCc2cc(S(=O)(=O)CCC(=O)Nc3cccc(C)n3)ccc21,nt,50µM*,-12%,7%,56%,2%
Cc1ccc(C(C)C)c(OCC(=O)NN=C(CCl)CCl)c1,?,nt,nt,56µM*,nt,nt
Clc1ccccc1N/N=C/c1ccc2c(c1)OCO2,-8%,8.9µM*,-11%,-6%,-17%,25µM*
COc1cccc(/C=N/N2CCN(Cc3ccccc3)CC2)c1O,-8%,nt,?,?,-12%,?
COc1ccc(Cc2nnc(SCC(=O)N3CCCCC3)o2)cc1,-3%,71µM*,-19%,-21%,-39%,-2%
CCCOc1ccc(C(=O)Nc2ccc(Cl)c(-c3nc4ncccc4o3)c2)cc1,nt,-1%[59 µM],-10%,1%,38%,-2%
CCCN1CCN(CCCNC(=O)c2ccc3c(c2)sc2nc(-c4ccc(OC)cc4)cn23)CC1,nt,-2%[59 µM],-2%,3%,43%,0%
COc1ccc(N2CC(C(=O)Nc3ccccc3N3CCCC3)CC2=O)c(OC)c1 (stereo not given),-14%,50µM*,-20%,3%,15%,11%
CCn1c(=O)c2c(nc3n2CCN3c2ccc(OC)cc2)n(C)c1=O,nt,3%[59 µM],-13%,0%,18%,-23%
CCOC(=O)c1nc(C)[nH]c1C(=O)OCC,nt,?,18µM*,79µM*,7%,13%
Cc1[nH][nH]c(=O)c1C(c1c(C)[nH][nH]c1=O)c1cn(Cc2ccc(Cl)c(Cl)c2)c2ccccc12,?,8.9µM*,50µM*,28µM*,?,21%
COc1cc(/C=C2\SC(=O)N(c3ccc(Cl)cc3)C2=O)cc([N+](=O)[O-])c1O,?,7.9µM*,7.9µM*,7.1µM*,?,?
Cc1ccc(-c2nc(S(=O)(=O)c3ccc(C)cc3)c(N(C)C)o2)cc1,nt,10µM*,?,?,-12%,0%
CC(=O)N1c2c(cc(Br)cc2S(=O)(=O)N2CCN(c3cccc(Cl)c3)CC2)CC1C (stereo not given),nt,-29%[59 µM],-26%,-11%,13%,-1%
Cc1ccc(C(=O)c2c(C)oc3c2C(=O)C(=O)c2ccccc2-3)cc1,?,?,45µM*,32µM*,18µM*,0%
COc1ccc(C2NCCc3c2[nH]c2ccccc32)cc1CN1CCc2cc(OC)c(OC)cc2C1C (stereo not given),nt,45µM*,-24%[11.4 µM],?,4%,-4%
c1ccc2c(c1)Nc1cc3ccccc3cc1S2,-14%,40µM*,-28%,-30%,2%,-4%
COc1ccccc1CNC(=O)c1ccc(S(=O)(=O)N(C)c2ccccc2)cc1,11%,-33%,-3%,9%,28%,0%
C=CCn1c(SCC(=O)c2ccccc2)nnc1-c1cc2ccccc2o1,-5%,50µM*,-17%,-4%,27%,9%
CSc1nc(NCCOC(C)=O)c(C#N)c(-c2ccc(C(C)(C)C)cc2)n1,nt,27%[59 µM],6%,15%,56%,-4%
c1ccc(OCCn2c(-c3ccco3)nc3ccccc32)cc1,0%,40µM*,-25%,?,-6%,3%

# From PubChem BioAssay
